# Measured values from ChEMBL document CHEMBL1961873, “Compounds: GSK PKIS; Assays: Nanosyn kinase panel” (2012).
# How the values were obtained:
# [1] = biological target: Sphingosine kinase 1 (Homo sapiens) (UniProt Q9NYA1); settings: at 1 µM;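 also: mean SPHK1 inhibition value reported from the GSK PKIS kinase panel screen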
# [2] = biological target: T1, Sphingosine kinase 2 (Homo sapiens) (UniProt Q9NRA0); settings: at 0.1 µM
# T1 sequence (whole entry): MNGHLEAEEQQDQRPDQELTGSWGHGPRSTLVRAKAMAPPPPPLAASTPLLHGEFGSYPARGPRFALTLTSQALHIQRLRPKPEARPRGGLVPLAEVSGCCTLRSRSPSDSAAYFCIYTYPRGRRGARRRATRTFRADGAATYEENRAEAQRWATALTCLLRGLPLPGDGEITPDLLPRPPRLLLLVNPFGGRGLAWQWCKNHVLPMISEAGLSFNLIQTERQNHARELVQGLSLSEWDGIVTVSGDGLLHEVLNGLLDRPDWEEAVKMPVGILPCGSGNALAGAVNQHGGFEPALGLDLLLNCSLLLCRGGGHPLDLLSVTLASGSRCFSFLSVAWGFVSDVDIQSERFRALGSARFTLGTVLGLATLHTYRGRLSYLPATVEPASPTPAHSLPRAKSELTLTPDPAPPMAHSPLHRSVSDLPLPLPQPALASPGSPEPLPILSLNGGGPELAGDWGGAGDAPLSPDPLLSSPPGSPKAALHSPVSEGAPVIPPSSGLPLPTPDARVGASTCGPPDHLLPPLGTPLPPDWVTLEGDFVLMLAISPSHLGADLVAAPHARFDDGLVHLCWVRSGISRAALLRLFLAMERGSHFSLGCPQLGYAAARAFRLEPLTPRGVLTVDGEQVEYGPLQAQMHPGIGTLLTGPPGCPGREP
# [3] = biological target: T1, Sphingosine kinase 2 (Homo sapiens); settings: at 1 µM
# [4] = biological target: Casein kinase II subunit alpha (Homo sapiens) (UniProt P68400); settings: at 0.1 µM
# [5] = biological target: Casein kinase II subunit alpha (Homo sapiens) (UniProt P68400); settings: at 1 µM
# [6] = biological target: T2, Inhibitor of nuclear factor kappa-B kinase subunit alpha (Homo sapiens) (UniProt O15111); settings: at 0.1 µM
# T2 sequence (whole entry): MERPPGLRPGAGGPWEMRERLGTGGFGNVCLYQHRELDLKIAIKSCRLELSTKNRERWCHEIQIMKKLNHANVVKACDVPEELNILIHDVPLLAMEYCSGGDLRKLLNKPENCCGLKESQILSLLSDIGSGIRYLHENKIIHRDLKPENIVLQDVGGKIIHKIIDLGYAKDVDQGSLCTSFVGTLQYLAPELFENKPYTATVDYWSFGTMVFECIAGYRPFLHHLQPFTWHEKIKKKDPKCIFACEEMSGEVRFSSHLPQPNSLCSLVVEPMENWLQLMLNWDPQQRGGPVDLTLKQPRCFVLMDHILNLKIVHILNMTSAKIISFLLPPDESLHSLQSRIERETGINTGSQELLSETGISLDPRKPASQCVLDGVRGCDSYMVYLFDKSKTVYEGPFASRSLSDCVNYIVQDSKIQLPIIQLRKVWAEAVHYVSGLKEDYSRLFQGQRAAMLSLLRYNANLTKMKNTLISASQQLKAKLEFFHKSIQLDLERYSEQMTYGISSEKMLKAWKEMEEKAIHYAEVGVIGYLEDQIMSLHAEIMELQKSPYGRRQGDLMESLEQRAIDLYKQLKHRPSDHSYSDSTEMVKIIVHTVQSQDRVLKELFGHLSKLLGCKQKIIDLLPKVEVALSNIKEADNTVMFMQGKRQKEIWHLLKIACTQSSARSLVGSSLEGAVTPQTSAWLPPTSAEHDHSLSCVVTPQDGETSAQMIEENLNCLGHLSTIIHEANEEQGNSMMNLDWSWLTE
# [7] = biological target: T2, Inhibitor of nuclear factor kappa-B kinase subunit alpha (Homo sapiens); settings: at 1 µM
# [8] = biological target: T3, Inhibitor of nuclear factor kappa-B kinase subunit beta (Homo sapiens) (UniProt O14920); settings: at 0.1 µM
# T3 sequence (whole entry): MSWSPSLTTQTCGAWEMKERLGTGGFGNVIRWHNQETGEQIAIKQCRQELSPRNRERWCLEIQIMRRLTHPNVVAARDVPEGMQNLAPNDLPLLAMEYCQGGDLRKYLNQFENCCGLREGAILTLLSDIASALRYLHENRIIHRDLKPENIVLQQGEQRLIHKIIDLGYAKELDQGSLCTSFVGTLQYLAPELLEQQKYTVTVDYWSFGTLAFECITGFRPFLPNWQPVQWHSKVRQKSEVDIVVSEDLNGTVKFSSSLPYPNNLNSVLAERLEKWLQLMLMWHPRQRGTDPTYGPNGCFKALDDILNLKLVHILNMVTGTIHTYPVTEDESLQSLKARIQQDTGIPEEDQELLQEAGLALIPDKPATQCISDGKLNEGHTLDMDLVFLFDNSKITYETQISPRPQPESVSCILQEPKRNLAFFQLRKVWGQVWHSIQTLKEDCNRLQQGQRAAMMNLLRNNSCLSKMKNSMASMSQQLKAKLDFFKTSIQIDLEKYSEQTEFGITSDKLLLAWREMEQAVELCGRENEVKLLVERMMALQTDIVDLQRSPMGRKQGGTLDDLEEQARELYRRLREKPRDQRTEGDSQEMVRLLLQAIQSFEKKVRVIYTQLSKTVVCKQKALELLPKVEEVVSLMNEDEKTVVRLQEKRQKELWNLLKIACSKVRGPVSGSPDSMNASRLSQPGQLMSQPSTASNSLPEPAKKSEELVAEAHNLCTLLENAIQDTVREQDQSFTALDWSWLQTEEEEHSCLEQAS
# [9] = biological target: T3, Inhibitor of nuclear factor kappa-B kinase subunit beta (Homo sapiens); settings: at 1 µM
# [10] = biological target: T4, Inhibitor of nuclear factor kappa-B kinase subunit epsilon (Homo sapiens) (UniProt Q14164); settings: at 0.1 µM
# T4 sequence (whole entry): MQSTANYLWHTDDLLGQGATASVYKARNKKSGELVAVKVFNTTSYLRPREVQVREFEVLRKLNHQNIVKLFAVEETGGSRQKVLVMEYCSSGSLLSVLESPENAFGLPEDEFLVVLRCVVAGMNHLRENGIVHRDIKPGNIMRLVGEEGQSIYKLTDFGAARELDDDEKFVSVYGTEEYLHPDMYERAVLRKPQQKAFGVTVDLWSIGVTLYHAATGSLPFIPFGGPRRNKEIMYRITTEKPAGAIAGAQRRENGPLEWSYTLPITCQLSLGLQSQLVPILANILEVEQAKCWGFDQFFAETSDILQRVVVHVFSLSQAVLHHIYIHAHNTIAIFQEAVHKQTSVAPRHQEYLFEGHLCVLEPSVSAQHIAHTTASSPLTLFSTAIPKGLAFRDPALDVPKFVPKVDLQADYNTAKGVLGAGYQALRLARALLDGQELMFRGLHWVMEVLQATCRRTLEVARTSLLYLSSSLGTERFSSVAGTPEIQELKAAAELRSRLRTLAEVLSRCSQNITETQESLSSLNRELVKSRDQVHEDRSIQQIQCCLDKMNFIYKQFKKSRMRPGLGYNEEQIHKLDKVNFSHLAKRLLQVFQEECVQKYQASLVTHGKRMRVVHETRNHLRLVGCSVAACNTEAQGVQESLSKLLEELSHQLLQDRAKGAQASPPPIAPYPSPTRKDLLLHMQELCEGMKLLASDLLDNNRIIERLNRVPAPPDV
# [11] = biological target: T4, Inhibitor of nuclear factor kappa-B kinase subunit epsilon (Homo sapiens); settings: at 1 µM
# [12] = biological target: T5, Serine/threonine-protein kinase Nek1 (Homo sapiens) (UniProt Q96PY6); settings: at 0.1 µM
# T5 sequence (whole entry): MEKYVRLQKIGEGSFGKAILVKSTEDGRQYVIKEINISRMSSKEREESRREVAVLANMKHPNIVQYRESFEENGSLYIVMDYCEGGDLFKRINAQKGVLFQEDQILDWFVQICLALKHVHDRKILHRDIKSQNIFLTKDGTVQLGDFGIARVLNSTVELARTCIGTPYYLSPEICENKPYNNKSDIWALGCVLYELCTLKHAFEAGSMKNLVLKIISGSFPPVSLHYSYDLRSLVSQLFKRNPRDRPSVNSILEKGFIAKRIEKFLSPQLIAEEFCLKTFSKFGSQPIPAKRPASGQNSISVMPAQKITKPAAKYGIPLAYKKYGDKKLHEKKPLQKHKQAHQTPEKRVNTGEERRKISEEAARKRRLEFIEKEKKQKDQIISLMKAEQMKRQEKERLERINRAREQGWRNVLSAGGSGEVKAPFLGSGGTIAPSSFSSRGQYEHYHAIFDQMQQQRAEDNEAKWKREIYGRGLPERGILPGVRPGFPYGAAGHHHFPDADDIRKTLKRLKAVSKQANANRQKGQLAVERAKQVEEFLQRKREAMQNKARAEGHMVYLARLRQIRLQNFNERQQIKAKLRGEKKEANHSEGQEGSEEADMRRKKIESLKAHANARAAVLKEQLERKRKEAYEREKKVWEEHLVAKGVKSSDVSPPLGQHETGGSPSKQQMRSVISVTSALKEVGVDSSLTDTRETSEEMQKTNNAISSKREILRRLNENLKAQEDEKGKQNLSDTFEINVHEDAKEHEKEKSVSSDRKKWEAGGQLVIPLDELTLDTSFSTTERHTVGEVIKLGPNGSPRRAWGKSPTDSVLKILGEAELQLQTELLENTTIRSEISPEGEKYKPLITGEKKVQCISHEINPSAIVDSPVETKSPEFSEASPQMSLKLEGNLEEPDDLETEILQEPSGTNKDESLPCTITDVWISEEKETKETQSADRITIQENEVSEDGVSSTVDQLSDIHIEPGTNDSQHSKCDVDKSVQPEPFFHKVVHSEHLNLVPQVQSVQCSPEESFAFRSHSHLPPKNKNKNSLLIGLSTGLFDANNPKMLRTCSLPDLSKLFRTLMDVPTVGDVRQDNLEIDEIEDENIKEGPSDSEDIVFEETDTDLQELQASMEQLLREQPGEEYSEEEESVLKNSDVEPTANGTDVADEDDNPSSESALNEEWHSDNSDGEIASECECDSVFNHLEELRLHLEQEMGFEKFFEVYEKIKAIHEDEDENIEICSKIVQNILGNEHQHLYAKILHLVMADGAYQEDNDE
# [13] = biological target: T5, Serine/threonine-protein kinase Nek1 (Homo sapiens); settings: at 1 µM
# [14] = biological target: T6, Serine/threonine-protein kinase Nek2 (Homo sapiens) (UniProt P51955); settings: at 0.1 µM
# T6 sequence (whole entry): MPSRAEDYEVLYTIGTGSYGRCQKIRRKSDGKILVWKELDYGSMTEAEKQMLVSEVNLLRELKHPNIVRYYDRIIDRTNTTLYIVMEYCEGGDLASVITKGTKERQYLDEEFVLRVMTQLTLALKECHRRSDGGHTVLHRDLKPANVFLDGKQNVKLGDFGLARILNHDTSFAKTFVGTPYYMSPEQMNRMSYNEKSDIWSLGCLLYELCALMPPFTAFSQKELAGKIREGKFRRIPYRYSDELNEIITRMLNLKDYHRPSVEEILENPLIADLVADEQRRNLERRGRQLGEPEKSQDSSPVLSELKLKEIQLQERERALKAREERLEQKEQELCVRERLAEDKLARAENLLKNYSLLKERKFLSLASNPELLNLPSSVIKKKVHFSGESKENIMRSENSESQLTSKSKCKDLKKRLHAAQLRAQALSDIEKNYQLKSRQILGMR
# [15] = biological target: T6, Serine/threonine-protein kinase Nek2 (Homo sapiens); settings: at 1 µM
# [16] = biological target: Serine/threonine-protein kinase Nek6 (Homo sapiens) (UniProt Q9HC98); settings: at 0.1 µM
# [17] = biological target: Serine/threonine-protein kinase Nek6 (Homo sapiens) (UniProt Q9HC98); settings: at 1 µM
# [18] = biological target: Serine/threonine-protein kinase Nek7 (Homo sapiens) (UniProt Q8TDX7); settings: at 0.1 µM
# [19] = biological target: Serine/threonine-protein kinase Nek7 (Homo sapiens) (UniProt Q8TDX7); settings: at 1 µM
# [20] = biological target: T7, Serine/threonine-protein kinase Nek9 (Homo sapiens) (UniProt Q8TD19); settings: at 0.1 µM;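 also: reported value is the mean percent inhibition of NEK9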
# T7 sequence (whole entry): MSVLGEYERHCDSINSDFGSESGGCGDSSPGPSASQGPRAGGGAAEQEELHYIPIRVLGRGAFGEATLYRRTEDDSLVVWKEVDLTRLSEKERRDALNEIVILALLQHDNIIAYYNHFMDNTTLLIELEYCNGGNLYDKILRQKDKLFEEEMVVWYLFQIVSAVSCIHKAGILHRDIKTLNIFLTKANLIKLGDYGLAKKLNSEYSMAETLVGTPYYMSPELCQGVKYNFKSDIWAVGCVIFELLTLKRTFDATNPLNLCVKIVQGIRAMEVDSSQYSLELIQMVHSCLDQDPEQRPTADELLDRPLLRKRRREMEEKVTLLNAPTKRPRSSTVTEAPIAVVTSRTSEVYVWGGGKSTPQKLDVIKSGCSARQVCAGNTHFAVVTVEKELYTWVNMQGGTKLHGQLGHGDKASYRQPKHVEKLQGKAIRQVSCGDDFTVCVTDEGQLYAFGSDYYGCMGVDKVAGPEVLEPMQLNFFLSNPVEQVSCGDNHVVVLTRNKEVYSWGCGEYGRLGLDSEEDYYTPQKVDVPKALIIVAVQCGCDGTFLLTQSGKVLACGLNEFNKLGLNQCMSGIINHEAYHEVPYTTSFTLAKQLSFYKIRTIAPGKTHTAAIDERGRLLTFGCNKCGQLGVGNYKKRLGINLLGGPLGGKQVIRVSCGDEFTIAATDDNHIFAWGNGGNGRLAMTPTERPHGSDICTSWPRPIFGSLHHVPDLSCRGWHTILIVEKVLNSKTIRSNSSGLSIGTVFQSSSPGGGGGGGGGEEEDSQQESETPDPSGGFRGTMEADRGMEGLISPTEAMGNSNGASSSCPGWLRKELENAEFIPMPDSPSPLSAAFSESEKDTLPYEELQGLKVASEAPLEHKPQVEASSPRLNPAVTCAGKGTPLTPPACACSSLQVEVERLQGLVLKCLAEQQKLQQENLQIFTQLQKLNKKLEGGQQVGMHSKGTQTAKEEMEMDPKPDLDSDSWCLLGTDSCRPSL
# Chain of Serine/threonine-protein kinase Nek7 (Homo sapiens) (Q8TDX7 whole entry, looked up): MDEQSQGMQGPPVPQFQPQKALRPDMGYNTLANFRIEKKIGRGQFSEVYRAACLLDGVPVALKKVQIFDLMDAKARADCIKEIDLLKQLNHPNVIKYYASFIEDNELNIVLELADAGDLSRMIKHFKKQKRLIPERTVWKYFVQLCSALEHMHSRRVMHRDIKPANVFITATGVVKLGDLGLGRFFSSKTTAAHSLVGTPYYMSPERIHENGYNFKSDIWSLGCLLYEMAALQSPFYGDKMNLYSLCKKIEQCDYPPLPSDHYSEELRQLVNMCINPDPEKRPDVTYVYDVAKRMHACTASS
# Chain of Casein kinase II subunit alpha (Homo sapiens) (P68400 whole entry, looked up): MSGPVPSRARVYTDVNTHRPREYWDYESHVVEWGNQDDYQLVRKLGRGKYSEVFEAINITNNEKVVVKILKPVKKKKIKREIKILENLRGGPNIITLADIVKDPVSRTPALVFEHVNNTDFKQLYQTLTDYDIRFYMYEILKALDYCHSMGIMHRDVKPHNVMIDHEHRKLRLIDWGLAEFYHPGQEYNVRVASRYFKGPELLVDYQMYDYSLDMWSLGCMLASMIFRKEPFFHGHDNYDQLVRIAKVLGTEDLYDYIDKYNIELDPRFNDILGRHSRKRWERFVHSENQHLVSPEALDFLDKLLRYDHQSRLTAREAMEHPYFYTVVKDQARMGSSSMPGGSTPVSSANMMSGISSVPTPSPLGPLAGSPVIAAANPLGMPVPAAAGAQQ
# Chain of Serine/threonine-protein kinase Nek6 (Homo sapiens) (Q9HC98 whole entry): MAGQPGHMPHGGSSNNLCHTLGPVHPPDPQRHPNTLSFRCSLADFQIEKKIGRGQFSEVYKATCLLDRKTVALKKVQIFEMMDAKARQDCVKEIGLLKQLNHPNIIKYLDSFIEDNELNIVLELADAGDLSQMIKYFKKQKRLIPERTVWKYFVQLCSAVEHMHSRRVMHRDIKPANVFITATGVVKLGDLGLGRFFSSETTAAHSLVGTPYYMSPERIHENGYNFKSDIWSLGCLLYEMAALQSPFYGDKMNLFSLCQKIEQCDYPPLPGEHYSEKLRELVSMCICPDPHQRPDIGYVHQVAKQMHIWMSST
# Chain of Sphingosine kinase 1 (Homo sapiens) (Q9NYA1 whole entry): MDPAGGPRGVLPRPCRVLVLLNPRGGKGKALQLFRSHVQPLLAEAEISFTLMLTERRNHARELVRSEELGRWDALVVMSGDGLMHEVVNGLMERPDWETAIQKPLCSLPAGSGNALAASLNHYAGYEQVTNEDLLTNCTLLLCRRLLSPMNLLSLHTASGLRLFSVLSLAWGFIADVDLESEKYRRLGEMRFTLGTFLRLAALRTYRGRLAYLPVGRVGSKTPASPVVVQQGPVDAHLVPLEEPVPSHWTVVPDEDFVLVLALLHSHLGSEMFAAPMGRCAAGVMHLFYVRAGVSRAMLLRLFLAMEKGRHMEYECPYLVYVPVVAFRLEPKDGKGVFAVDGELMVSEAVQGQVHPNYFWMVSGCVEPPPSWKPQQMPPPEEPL
SMILES,inhibition [1] [%],inhibition [2] [%],inhibition [3] [%],inhibition [4] [%],inhibition [5] [%],inhibition [6] [%],inhibition [7] [%],inhibition [8] [%],inhibition [9] [%],inhibition [10] [%],inhibition [11] [%],inhibition [12] [%],inhibition [13] [%],inhibition [14] [%],inhibition [15] [%],inhibition [16] [%],inhibition [17] [%],inhibition [18] [%],inhibition [19] [%],inhibition [20] [%]
COc1cc2ncnc(Nc3ccc(C)c(O)c3)c2cc1OC,-3.1,-0.83,0.12,2.65,6.37,7.19,11.6,6.42,6.01,5.22,6.95,3.4,5.46,5.78,7.02,3.27,4.18,4.88,4.92,6.41
Nc1nccc(C#Cc2cncnc2Nc2ccc(OCc3cccc(F)c3)c(Cl)c2)n1,-0.71,0.13,-9.13,1.6,2.69,7.39,2.46,2.27,-0.17,4.71,6.36,2.09,3.18,4.14,5.98,1.4,-0.89,3.1,3.35,8.89
